Compound activity: PubChem BioAssay, National Center for Advancing Translational Sciences (NCATS)
Rows were chosen to be rich in hits. Some 2.4% of all compounds tested hit in one or more screens of this group.
D2 PAM-1 = human D2 receptor positive allosteric modulation; P14416; DiscoveRx D2 beta-arrestin cells, luminescence, 90 min; 100% = 57 uM dopamine signal; potentiation, % (test concentration not listed); hit rate 0.23% among 360,000; AID 624464; in the data active means potentiation above about 50%; inconclusive means mostly about 30% to 49%
Target sequence (P14416 whole entry, looked up): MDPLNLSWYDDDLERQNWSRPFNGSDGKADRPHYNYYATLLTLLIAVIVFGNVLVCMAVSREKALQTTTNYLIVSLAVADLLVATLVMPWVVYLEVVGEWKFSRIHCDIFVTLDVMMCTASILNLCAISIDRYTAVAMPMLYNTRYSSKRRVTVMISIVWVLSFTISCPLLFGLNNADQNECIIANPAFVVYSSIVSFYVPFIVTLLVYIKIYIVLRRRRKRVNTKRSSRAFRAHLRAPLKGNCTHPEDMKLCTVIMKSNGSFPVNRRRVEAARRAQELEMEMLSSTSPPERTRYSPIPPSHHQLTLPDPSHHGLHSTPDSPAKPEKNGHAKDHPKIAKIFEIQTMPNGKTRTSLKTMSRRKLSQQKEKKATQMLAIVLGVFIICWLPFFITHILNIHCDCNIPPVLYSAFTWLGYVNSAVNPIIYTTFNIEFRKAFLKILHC
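PathHunter beta-arrestin assay in DiscoveRx D2 cells. Compounds were added with an EC20 of dopamine (50 nM final) for 90 min at 37 deg C. Luminescence was read 1 h after detection reagent, with 57 uM dopamine as the EC100 control.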
D2 antagonist = D2 dopamine receptor (human) antagonism; HEK293 TREx D2 cells, calcium flux, dopamine EC80; inhibition, % at 10 µM; hit rate 2% among 340,000; AID 485344; in the data active means inhibition above about 30%; inactive means below that, where a call was filed
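Tetracycline-induced HEK293 TREx cells expressing D2 receptor forced-coupled to calcium signalling, loaded with no-wash calcium dye. Compounds added and calcium flux read 180 s, then dopamine added at EC80 and read a further 180 s.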
D2 PAM-2 = positive allosteric modulators of human D2 dopamine receptor | P14416 | HEK293 T-REx D2, calcium flux, EC20 dopamine potentiation | potentiation, % at 10 µM | hit rate 0.34% among 340,000 | AID 485347;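 active means potentiation over 3 SD above the plate norm, cut at about 30% in these data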
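Potentiation of an EC20 dopamine calcium response is measured in a force-coupled, tetracycline-inducible Hek293 Trex D2 line. Compound-only kinetic reads over 180 s flag agonists before dopamine addition.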
D2 ag-1 = human D2 receptor agonism in beta-arrestin assay; P14416; DiscoveRx PathHunter D2 beta-arrestin, luminescence, 90 min; 100% = 57 uM dopamine signal; activation, % (no concentration beside the values); hit rate 0.084% among 360,000; in the data active means activation above about 40%; inconclusive means between about 15% and that limit
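DiscoveRx PathHunter D2 beta-arrestin cells (2,100/well) attached overnight, then compound-stimulated 90 min at 37 C in HBSS/10 mM HEPES/0.1% Tween-20 buffer; beta-galactosidase complementation read by luminescence after 1 h at ambient temperature. Dopamine 57 uM final (EC100) as control.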
D2 ag-2 = agonists of human D2 dopamine receptor. HEK293 T-REx D2 cells, calcium flux agonist mode. activation, % at 2 µM. hit rate 0.53% among 340,000;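 active means activation over 3 SD above normal in the single-dose calcium agonist read, cut at about 30% in these data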
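HEK293 Trex D2 cells, tetracycline-induced, o/n 30 C 5% CO2; no-wash Ca dye, RT 30–90 min; 10-cycle baseline, 23 nl cpd added, kinetic Ca read 180 s; agonist hits = positive Ca response.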
Large screens that a line does not name were inactive.

CCCn1ncc(CN2CCC(C(=O)Nc3cccc(-c4cccc(F)c4)c3)CC2)c1C	none
CCOc1ccc(NC(=O)c2ccc(F)c(S(=O)(=O)NCc3ccc4c(c3)OCO4)c2)cc1	none (no result: D2 PAM-1, D2 antagonist, D2 ag-1)
O=C(CCCn1c(=O)c2ccccc2n(Cc2cccc(Cl)c2)c1=O)NCCc1ccc(Cl)cc1	none (no result: D2 PAM-1, D2 antagonist, D2 PAM-2, D2 ag-1)
COc1ccc(F)cc1S(=O)(=O)NC1CC(C)(C)NC(C)(C)C1	D2 PAM-2 34.6
COc1cc(C(=O)O)nc2ccc([N+](=O)[O-])cc12	D2 antagonist 38.4
O=C(CSc1nnc(-c2ccco2)n1-c1ccccc1)N1CCN(C(=O)c2ccco2)CC1	D2 antagonist 65 (no result: D2 PAM-2)
Cc1ccc(N2CCN(C(=O)Cn3ncc4c([nH]c5ccc(C)cc54)c3=O)CC2)c(C)c1	none (no result: D2 PAM-1, D2 antagonist, D2 ag-1)
Cc1ccc(-n2nc(C)c(C(=O)NCCCN3CCN(c4ccccc4F)CC3)c2-n2cccc2)cc1	none (no result: D2 PAM-1, D2 antagonist, D2 ag-1)
CC1=Nc2cccc3cccc(c23)N1	D2 PAM-1 56
Cn1c(CCN2CCCC2)nc2cc(NS(=O)(=O)c3ccc(F)cc3)ccc21	none (no result: D2 antagonist, D2 PAM-2, D2 ag-2)
O=[N+]([O-])c1ncccc1OCc1ccccc1Br	D2 antagonist 34
COc1cccc(NC(=O)c2cc3ccccc3cc2OC)c1	none
CC(=O)NNC(=O)CN1C(=O)/C(=C/c2ccccc2)SC1=S	D2 antagonist 73.7
OC1(c2ccc3c(c2)OCO3)CCN(Cc2ccc(F)cc2)CC1	D2 antagonist 73
COc1cc(NCCCC(C)N)c2ncccc2c1 (stereo not drawn)	none
COCCN1CC(O)=C(c2nc3ccccc3c(=O)[nH]2)C1=N	D2 antagonist 38
CCCCCC(C)NC(=O)c1ccoc1C (stereo not drawn)	D2 antagonist 40.3
O=C(/C=C/c1ccco1)Nc1cc(Cl)ccc1C(=O)O	D2 antagonist 34.4
Cc1ccccc1N(C(=O)c1csnn1)C(C(=O)NC(C)(C)C)c1cccs1 (stereo not drawn)	D2 antagonist 36.5
COc1cccc(CN2CCC2(C)C(=O)Nc2cccc(Oc3ccccc3)c2)c1OC (stereo not drawn)	none (no result: D2 antagonist, D2 PAM-2, D2 ag-2)
COCCc1nn2c(=O)cc(COC(=O)C(c3ccccc3)c3ccccc3)nc2s1	none (no result: D2 PAM-1, D2 antagonist, D2 ag-1, D2 ag-2)
CCOC(=O)C1CCCCN1C(=O)CCc1c(C)nc2cc(-c3ccccc3)nn2c1C (stereo not drawn)	D2 antagonist 32.8
O=C(CN(C(=O)c1csnn1)c1ccccc1F)NCc1ccc2c(c1)OCO2	none
Cc1ccc(-n2ncc3c(N4CCCC4)ncnc32)c(C)c1	none
CCC1CCCCN1CC(=O)c1c(C)[nH]c2cc(C)ccc12 (stereo not drawn)	D2 antagonist 33
N#C/C(=C/c1ccc(-c2ccc(S(N)(=O)=O)cc2)o1)C(=O)Nc1ccccc1	none
O=C(Cc1ccccc1)Nn1c(O)c(/C=C2\C=Nc3ccccc32)sc1=S	D2 ag-2 34
CCOc1ccc(C2=NC(c3cccs3)=Nc3ccc(CC)cc3N2)cc1OCC	none (no result: D2 PAM-1, D2 antagonist, D2 ag-1)
COc1ccc(-n2ccnc(NCc3ccc(Cl)cc3)c2=O)cc1	none (no result: D2 PAM-1, D2 antagonist, D2 ag-1)
CSc1ccc(CN2CCC(CO)(CCOc3ccccc3)CC2)cc1	D2 antagonist 50.5
O=C(CN(C(=O)c1csnn1)c1cccc(F)c1)NCc1ccc2c(c1)OCO2	D2 antagonist 42
Cc1sc(N/N=C/c2cccs2)nc1-c1ccccc1	D2 PAM-1 66, D2 ag-1 inconclusive
COc1cc2c(cc1OC)CN(C(=O)CSc1nc(C)cc(C)c1C#N)CC2	D2 PAM-2 34.5
O=C1N(Cc2ccccc2F)c2ccccc2C12OCCCO2	D2 PAM-2 40
O=S(=O)(Cc1ccccc1)N1CCN(C2Cc3ccccc3C2)CC1	D2 antagonist 30.3
COc1ccc(NC(=O)CN(Cc2ccccc2)S(=O)(=O)c2ccc(C)cc2)cc1Cl	none (no result: D2 PAM-1, D2 antagonist, D2 ag-1)
COc1ccc(N2CCN(C(=O)c3cnn(-c4ccc(OC)cc4)c3C3CCN(C(=O)OC(C)(C)C)CC3)CC2)cc1	none (no result: D2 PAM-1, D2 antagonist, D2 PAM-2, D2 ag-1)
CC1CC(C)CN(CCOc2ccc(Cl)cc2Cl)C1 (stereo not drawn)	none (no result: D2 antagonist, D2 PAM-2, D2 ag-2)
COc1ccc(OC)c(-n2c(-c3cccc(O)c3)n[nH]c2=S)c1	D2 PAM-2 36
Fc1ccc(-n2cc(CNCCc3ccncc3)c(-c3ccccc3Cl)n2)cc1	D2 antagonist 31
Cc1nn(CC(C)C(=O)N2CCN(S(=O)(=O)c3ccc(Cl)cc3)CC2)c(C)c1C (stereo not drawn)	D2 antagonist 31.5
Cc1nc2nc(NC(=O)c3ccc(Cl)cc3)[nH]n2c(=O)c1Cc1ccccc1	none (no result: D2 PAM-1, D2 antagonist, D2 ag-1)
O=C(Cc1ccccc1)NC1CC(=O)N(c2ccc3c(c2)OCCO3)C1 (stereo not drawn)	none (no result: D2 PAM-1, D2 antagonist, D2 ag-1)
Cc1ccc(C)c(N2CCN(S(=O)(=O)c3ccc(C(=O)N(C)C)s3)CC2)c1	none (no result: D2 PAM-1, D2 antagonist, D2 PAM-2, D2 ag-1)
COc1ccccc1CNC(=O)Cn1c(=O)nc(-c2ccccc2)c2ccccc21	none (no result: D2 PAM-1, D2 antagonist, D2 ag-1)
COc1ccc(Cl)cc1NC(=O)CN(C)C(=O)CCC(=O)c1cc(C)sc1C	D2 antagonist 62.5
COc1ccc(CN2CCC(C(=O)c3ccc(F)cc3)CC2)cc1	D2 antagonist 78.5
O=C(OCc1ccccc1)N1CCCCC1c1c(Cl)cccc1Br (stereo not drawn)	none (no result: D2 antagonist, D2 PAM-2, D2 ag-2)
COC(=O)C1=C(O)/C(=C\c2cc(C)n(-c3ccccc3C)c2C)N=C1C	D2 antagonist 32
O=C(c1ccccc1Cl)N1CCN(Cc2ccc3c(c2)OCO3)CC1	none
O=C(Cc1ccccc1[N+](=O)[O-])NCc1ccc(Cl)cc1Cl	D2 antagonist 33
O=C(CN1C(=O)COc2ccccc21)NCCCN1CCN(Cc2ccccc2)CC1	none
CCOCCn1ccc2c(OCC(=O)Nc3cccc(F)c3)cccc2c1=O	none (no result: D2 PAM-1, D2 antagonist, D2 ag-1)
CCOC(=O)C1CCCN(C(=O)c2ccc3c(c2)N(Cc2ccccc2)C(=O)c2ccccc2S3(=O)=O)C1 (stereo not drawn)	none (no result: D2 PAM-1, D2 antagonist, D2 ag-1)
C=CCn1c(C)cc(C(=O)COC(=O)/C=C/c2cccc(OC)c2)c1C	D2 antagonist 42.0
Cn1c2ccc(F)cc2c2nnc(SCCN3CCOCC3)nc21	D2 antagonist 35.3
CCC(C)c1ccccc1OCCCN(C)Cc1ccccc1 (stereo not drawn)	D2 antagonist 35
CC(=O)c1sc2nsc(SCCN3CCOCC3)c2c1N	none
CC(C)(Oc1ccc(Cl)cc1)C(=O)NC1CCN(Cc2ccccc2)CC1	D2 antagonist 71.8
COc1ccc(-c2cc(C(=O)Nc3cccnc3Cl)no2)cc1	none
O=C(/C=C/c1ccccc1)Nc1nc2n(n1)C(c1ccc(F)cc1)C=C(c1ccccc1)N2 (stereo not drawn)	none (no result: D2 PAM-1, D2 antagonist, D2 ag-1)
